Bioassay records from PubChem.
An excerpt weighted towards active compounds, which were near 1.9% of everything screened.
PP5 inh – PP5 (human) phosphatase inhibition. actives 0.18% (n = 320,000). inhibition, % at 6.7 µM. purified PP5c, OMFP substrate fluorescence;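 active = inhibition above the campaign's mean inhibition across all tested compounds plus 3 SD, cut at about 9.5% in these data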;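 note: 0% = DMSO only and 100% = 100 µM cantharidin control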
PP1 counter – blocks human PP1-alpha phosphatase, a PP5 counter-screen; inhibition, % at 6.7 µM; P62136; AID 2235; actives 0.9% (n = 320,000); purified PP1alpha, OMFP fluorescence;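 active = inhibition above the mean inhibition of all tested compounds plus 3 SD, computed separately for each screening campaign, cut at about 15% in these data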
H9c2 protect – protects H9c2 cardiomyocytes from peroxide injury; H2O2 injury protection, ATPLite, 2 h; protection from H2O2 cell death, % at 20 µM; actives 0.63% (n = 360,000);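 active = compounds giving at least 50% protection of heart cells from peroxide-induced death in the single-dose screen, raw or plate-pattern-corrected value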;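 note: 0% = DMSO wells with peroxide and 100% = DMSO wells without peroxide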
ATG4B inhibitor – blocks human ATG4B protease cleavage of LC3 substrate; inhibition, % at 8.33 µM; Q9Y4P1; actives 0.51% (n = 340,000); ATG4B cleavage of LC3-PLA2, NBD-HPC fluorescence, 1 h; AID 504462; in the data active = inhibition above about 40%
Target sequence (Q9Y4P1 whole entry, looked up): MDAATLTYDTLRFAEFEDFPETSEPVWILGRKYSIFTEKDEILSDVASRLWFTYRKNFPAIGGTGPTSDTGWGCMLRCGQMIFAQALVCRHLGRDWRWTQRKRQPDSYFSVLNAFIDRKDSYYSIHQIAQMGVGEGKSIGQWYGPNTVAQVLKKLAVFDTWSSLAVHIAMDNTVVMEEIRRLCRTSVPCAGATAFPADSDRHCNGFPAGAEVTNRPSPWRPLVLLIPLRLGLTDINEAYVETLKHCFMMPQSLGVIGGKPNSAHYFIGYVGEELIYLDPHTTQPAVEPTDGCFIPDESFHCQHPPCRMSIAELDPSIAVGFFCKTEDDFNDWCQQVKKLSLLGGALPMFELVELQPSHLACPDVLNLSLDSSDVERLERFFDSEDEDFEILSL
* = called active by the depositor; nt = no result shown.

SMILES | PP5 inh | PP1 counter | H9c2 protect | ATG4B inhibitor
COC(=O)c1cc(Cl)c(NC(=O)/C=C/c2ccc(OC)c(OC)c2)cc1OC | 6 | 0 | 68* | -21
COc1ccccc1OCCCN1C(=O)C(=O)c2cccc(C)c21 | 1 | 1 | -1 | 2
O=C(CCc1nc2ccccc2c(=O)[nH]1)NNC(=O)COc1cccc(F)c1 | 2 | -2 | 96* | -7
Oc1ccc(-c2csc(Nc3ncccn3)n2)c(O)c1 | 3 | 0 | 0 | 1
Cc1nn(-c2ccc(F)cc2)c2nc(N)c(C#N)c(-c3ccc(O)c(O)c3)c12 | nt | nt | 77* | -10
COc1ccc(C(=O)Nc2cccc(/C(C)=N/NC(=O)c3ccc([N+](=O)[O-])c(C)c3)c2)cc1OC | 2 | -2 | 95* | -26
Cn1nc(-c2ccc(Cl)cc2)nc2c(=O)n(C)c(=O)nc1-2 | 12* | 37* | nt | nt
COc1ccc(OC)c(C(=O)CN2CCN(S(=O)(=O)c3ccc(Br)cc3)CC2)c1 | 0 | -2 | -1 | -1
C[C@H]([C@H](O)c1ccccc1)N(C)C(=O)CN | 2 | -1 | 7 | 1
COc1cc(/C=N/NC(=O)c2ccc(CSc3nc4ccccc4[nH]3)cc2)ccc1O | 3 | -1 | 52* | -13
COc1ccc(-c2nn(-c3ccccc3)cc2CNC[C@H]2O[C@@H](n3cnc(C(N)=O)n3)[C@H](O)[C@@H]2O)cc1 | nt | nt | 7 | -5
CCOC(=O)C1=C(C)N[C@@]2(O)c3ccccc3C(=O)[C@@]12O | 6 | 0 | -3 | -12
C/C(=N\Nc1nc(C)cc(C)n1)c1ccc(C)o1 | 0 | 1 | 2 | -4
CCOC(=O)c1ccccc1OCc1cc(/C=N/NC(=O)c2cccnc2)ccc1OC | 0 | -4 | 55* | -24
Cc1nn(-c2ccccc2)nc1CNC(=O)C1CC1 | 0 | 2 | 0 | -7
NC(=O)c1ccccc1Nc1nc2nc3ccccc3c(=O)n2cc1Br | -1 | -1 | nt | -3
CCOc1ccccc1/C=N\Nc1cnn(Cc2ccccc2)c(=O)c1Cl | 5 | 16* | -12 | -7
c1ccc(OCc2nn3c(-c4ccco4)nnc3s2)cc1 | 0 | 16* | 34 | 4
Cc1cc(C)c2c(N)c(C(=O)N/N=C/c3cccnc3)sc2n1 | 2 | 3 | 66* | -14
COc1cccc(NC(=O)CN(C)C(=O)CCCc2nc3ccccc3c(=O)[nH]2)c1 | 1 | 1 | 64* | -5
COc1cc(C=NO)nc(-c2ccccn2)c1 | nt | nt | 56* | -7
Fc1ccc(CN2CCN(C(c3ccccc3)c3ccccc3)CC2)cc1 | -1 | 16* | -3 | 1
CCOC(=O)c1cccc(Nc2nc(-c3cccnc3)nc3ccccc23)c1 | 7 | 10 | 55* | -19
O=C(CSc1nc2ncccc2[nH]1)Nc1ccccc1-c1ccccc1 | 2 | -4 | -4 | -3
CCCCn1c(N)c(Br)c(=O)[nH]c1=O | -3 | 1 | 55* | -1
SMILES | PP5 inh | PP1 counter | H9c2 protect | ATG4B inhibitor
O=C(CN1C(=O)c2cccnc2Oc2ccc(Cl)cc21)NC1CCCCC1 | 1 | -5 | 5 | 2
Cc1nc(/N=C\c2ccc(N(C)C)cc2)sc1C | 0 | -1 | 3 | 8
COc1ccc(NC(=O)CN2C(=O)NC(c3ccccc3)(c3ccccc3)C2=O)cc1OC | 6 | -2 | -10 | -10
O=C(c1cc(=O)[nH]c2ccccc12)N1CCN(S(=O)(=O)c2ccc(Cl)cc2)CC1 | -2 | -1 | 88* | 1
O=C(N/N=C/c1ccc(OC(=O)c2ccccc2Cl)cc1)c1ccccn1 | -1 | -3 | -1 | 0
COC(=O)c1ccc(Nc2nc(C)nc3c2nnn3Cc2ccccc2)cc1 | 2 | 0 | -1 | 2
COc1ccc(-c2cn3cccnc3n2)cc1NC(=O)c1ccc(Br)o1 | 2 | -7 | 58* | 2
C/C(=N\NC(=O)CSCc1ccccc1Cl)c1cc(O)ccc1O | 2 | -4 | 51* | 3
Cc1cccc(/C=N/NC(=O)c2c(-c3ccccc3)noc2C)c1O | 0 | 1 | 54* | -14
O=C(Cc1n[nH]c(=O)c2ccccc12)NCc1ccccn1 | -3 | -3 | 54* | -7
CCOc1ccc(NC(=O)CSc2nnc(C)n2Cc2ccccc2)cc1 | -4 | 16* | -8 | 6
O=C(CN1CC(=O)Oc2ccccc21)OCC(=O)c1cccc(Br)c1 | 0 | 0 | 60* | -10
COc1cc(/C=N/n2nnnc2Nc2ccccc2)cc(OC)c1OC | 1 | 5 | 85* | -17
COc1cc(C(=O)Nc2cccc(-c3nnc(-c4ccco4)o3)c2)ccc1OC(C)=O | 1 | -5 | 79* | -11
Cc1ccc(/C=C/C(=O)c2ccccc(=O)c2O)cc1C | 1 | 14 | 75* | 15
O=C(CCn1c(=O)oc2ccccc21)N(Cc1ccccc1)c1ccccc1 | 4 | 1 | 73* | -1
CC(=O)C1=C(O)C(=O)N(c2ccc(O)cc2)C1c1ccc(Cl)cc1 (centres undefined) | 1 | 5 | 8 | -10
CC1(C)Cc2c(c(N3CCOCC3)nc3sc4c(NN)ncnc4c23)CS1 | -1 | 3 | 59* | -27
Cc1sc2ncnc(N/N=C/c3ccc(O)cc3)c2c1C | 4 | 3 | -6 | 4
CN(C)S(=O)(=O)c1ccc(NCC2COc3ccccc3O2)c([N+](=O)[O-])c1 (centres undefined) | 6 | 0 | -5 | 0
CCOC(=O)C1=c2/c(=C/c3ccncc3)c(N)c(C(=O)OC)n2C(=O)C(c2ccncc2)S1 (centres undefined) | 0 | 3 | 55* | -2
COc1cccc(-c2cc3nc(C)c(C)c(N4CCN(C(=O)c5ccoc5)CC4)n3n2)c1 | nt | nt | 56* | nt
O=C(Cc1n[nH]c(=O)c2ccccc12)OCC(=O)c1ccccc1Cl | 0 | -4 | 5 | 11
CCCn1nc(C(=O)OCC(=O)Nc2ccc(C(N)=O)cc2)c2ccccc2c1=O | nt | nt | 3 | 3
N#Cc1ccc(NC(=O)Nc2cccc(C#N)c2)cc1 | nt | nt | -18 | -3
COc1cc(C2C(C#N)=C(C)NC3=C2C(=O)c2ccccc23)cc(OC)c1OC (centres undefined) | 2 | -4 | 128* | -23
N#Cc1ccc(NC(=O)Nc2ccc(Oc3ccc(NC(=O)Nc4ccc(C#N)cc4)cc3)cc2)cc1 | 7 | 17* | -20 | 0
